Here are results for 10 compounds from PubChem BioAssay (NCATS).

Values without a mark were called inactive. Records with an inconclusive call do not appear. Calls of active or inactive are those of the source. Unless noted, the call rests on the fitted dose curve; in most records, active means well fitted curve in the direction sought with a large enough effect; inconclusive means small, poorly fitted or top-dose-only effect, or another doubt; inactive means no such curve, though single readings can be large; an effect the other way counts as inactive or inconclusive.

Assay [1] is described as follows: qHTS to identify inhibitors of the type 1 interferon - major histocompatibility complex class I in skeletal muscle: primary screen against the NCATS Pharmaceutical Collection (AID 1347407).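 Further: luminescence of HiBiT knocked into endogenous HLA-B as interferon-induced MHC class I level; on the % scale 0 is the no-effect control and ±100 the full control effect.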 Put shortly:
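Immortalized human myoblasts (C25cl48) with HiBiT knocked into endogenous HLA-B*08:01 were stimulated with 4.0 ng/ml IFN-beta and treated with compounds ([…] top 46 uM) for 24 hrs at 37 C. HiBiT lytic luminescence read.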
(Quantitative high-throughput screening tests each substance at several concentrations.)

Assay [2] is described as follows: qHTS for inhibitors of adenylyl cyclases using a fission yeast platform: a pilot screen against the NCATS LOPAC library (AID 1347410).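 Further: plate controls were DMSO vehicle for no effect and DPI positive control for full effect.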 In a few lines:
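S. pombe CHP2027 (AC9-GNAS-PDE4D2) carrying PKA-repressed fbp1-GFP, incubated 18 h at 30C in EMM with LOPAC compounds at up to 57 uM. GFP gain-of-signal read by laser scanning cytometry; DMSO negative control.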

In assay [3] the target is Protein phosphatase 1D (Homo sapiens) (UniProt O15297). Put plainly: RapidFire Mass Spectrometry qHTS Assay for Modulators of WT P53-Induced Phosphatase 1 (WIP1) (AID 1347424).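 Further: amount of dephosphorylated VEPPL-S-QETFS peptide product formed by WIP1; series mostly up to about 63 µM; plate controls were DMSO wells for no effect and GSK830371 inhibitor control at 10 µM for full effect.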 Put shortly: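 WIP1 (10 nM final) was preincubated 1 h at room temperature with compounds in Tris-HCl pH 7.5, 30 mM MgCl2, TCEP, EGTA, BSA; 2 uM VEPPL-pS-QETFS phosphopeptide was added for 5 min, quenched with formic acid, and dephosphorylated product quantified by RapidFire MS.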
Protein phosphatase 1D (Homo sapiens), sequence (O15297 whole entry, looked up): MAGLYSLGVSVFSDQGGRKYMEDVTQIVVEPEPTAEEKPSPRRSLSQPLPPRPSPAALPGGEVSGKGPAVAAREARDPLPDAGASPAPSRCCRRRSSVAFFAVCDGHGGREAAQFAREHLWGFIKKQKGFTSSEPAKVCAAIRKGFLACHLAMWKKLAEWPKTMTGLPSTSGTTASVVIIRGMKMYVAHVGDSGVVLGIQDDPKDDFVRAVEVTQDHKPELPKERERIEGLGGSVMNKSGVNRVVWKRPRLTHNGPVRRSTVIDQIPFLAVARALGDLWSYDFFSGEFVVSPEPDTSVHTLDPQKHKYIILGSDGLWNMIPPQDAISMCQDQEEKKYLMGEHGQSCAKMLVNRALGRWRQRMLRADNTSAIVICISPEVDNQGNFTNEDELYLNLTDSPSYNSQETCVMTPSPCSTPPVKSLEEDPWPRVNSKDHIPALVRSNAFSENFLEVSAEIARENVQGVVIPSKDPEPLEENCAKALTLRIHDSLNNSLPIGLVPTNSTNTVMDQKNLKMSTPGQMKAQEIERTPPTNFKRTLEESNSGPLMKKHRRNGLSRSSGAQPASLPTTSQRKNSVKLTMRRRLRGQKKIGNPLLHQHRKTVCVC

Assay [4] has the same target. The assay can be described thus: Rhodamine-PBP qHTS Assay for Modulators of WT P53-Induced Phosphatase 1 (WIP1) (AID 1347425). Further: % of control where 0% means no effect. In a few lines: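 Steps: enzyme with Rh-PBP sensor and compounds, room-temperature incubation of 1 hr, baseline read, addition of VEPPL-pS-QETFS (10 uM final), kinetic fluorescence reads at 525/598 nm. Activity equals final minus baseline signal.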

Assay [5] has as its target Single-stranded DNA cytosine deaminase (Homo sapiens) (UniProt Q9GZX7). The assay can be described thus: Validation qHTS assay for inhibitors of Activation Induced Cytidine Deaminase (AID): AID signal (AID 1347429). Further: on the % scale 0 is the no-effect control and ±100 the full control effect. In a few lines:
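Fluorescence at 540 nm excitation and 590 nm emission reports ssDNA cytosine deamination by AID, with UDG in the same well. Compound-treated reactions ran 4 hr at room temperature with DJC20/DJC23 substrate, followed by 30 min NaOH treatment.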

A short description of assay [6]: Primary qHTS for inhibitors of La Crosse Virus (LACV) - induced cell death in SH-SY5Y cells (AID 1508616).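 Further: top concentration of the series differs between compounds; 0% = infected DMSO wells and 100% = uninfected DMSO wells; higher means more rescue of cells from virus-induced death.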 In a few lines: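 Protection against LACV-induced cell death is scored in SH-SY5Y cells exposed to compounds and virus (0.01 MOI) for 6 days. Data normalized to virus-infected DMSO wells and virus-free DMSO wells.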
Assay [7] in a line: Primary qHTS for small molecule stabilizers of the endoplasmic reticulum resident proteome: Secreted ER Calcium Modulated Protein (SERCaMP) assay (AID 1508630). Further: on the % scale 0 is the no-effect control and ±100 the full control effect. In a few lines:
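GLuc-SERCaMP-expressing SH-SY5Y cells, pretreated 16 h with compound, are challenged with thapsigargin to empty ER calcium stores; after 4 h, coelenterazine is added directly to the medium and luminescence is imaged.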

A short description of assay [8]: A High-Content qHTS Against Drug Library for the Identification of Small Molecules that Inhibit DYT1 Early Onset Primary Dystonia-Associated Cell Pathology (AID 1645839; calls by dose curve; further: series mostly up to about 46 µM). In a few lines: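 Readout: %pathology, the punctate EGFP-TorsinA distribution from imaging, as the primary channel and cell count as the toxicity counterscreen. HEK293 Flp-In cells expressing delE TorsinA were induced with tetracycline and treated with compound for 48 h.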

Assay [9] can be described thus: Vero cells viability qHTS for Zika virus inhibitors (AID 1347167). Further: on the % scale 0 is the no-effect control and ±100 the full control effect. In a few lines: (§1)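 Counter-screen for cytotoxicity of hits from NS2B-NS3 protease qHTS. Overnight-attached cells (2.5 x 10^5 cells/mL, DMEM/4% FBS) were dosed in titration, incubated 24 to 48 hours, then assayed by CellTiter Glo.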
A short description of assay [10]: HepG2 cells viability qHTS for Zika virus inhibitors (AID 1347168). Further: on the % scale 0 is the no-effect control and ±100 the full control effect. Put shortly: as §1
A short description of assay [11]: Tertiary RLuc qRT-PCR qHTS assay for Zika virus inhibitors (AID 1347169). Further: top concentration of the series differs between compounds; on the % scale 0 is the no-effect control and ±100 the full control effect; nearly all actives have a fitted effect of over 55% in size. Put shortly: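 Vero cells (1,000/well) infected with recombinant ZIKV-RLuc (Cambodian) at MOI 1-2 after compound addition, 48-72 hrs at 37 degrees C. Live-cell Renilla luciferase substrate added; luminescence read after 1-1.5 hrs.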
(In general: Real-time PCR tracks product formation cycle by cycle.)

The target of assay [12] is Calcium and integrin-binding protein 1 (Homo sapiens) (UniProt Q99828). The assay can be described thus: Validation qHTS for Identification of Calcium Integrin Binding protein 1 (CIB1) Competitor (AID 1508618). Further: on the % scale 0 is the no-effect control and ±100 the full control effect. In a few lines: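 In this qHTS validation, the LOPAC set (up to 114 uM) was tested for blocking CIB1 binding to a fluorescein-tagged alphaIIb peptide, with FP detection at 480/540 nm.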
Calcium and integrin-binding protein 1 (Homo sapiens), sequence (Q99828 whole entry, looked up): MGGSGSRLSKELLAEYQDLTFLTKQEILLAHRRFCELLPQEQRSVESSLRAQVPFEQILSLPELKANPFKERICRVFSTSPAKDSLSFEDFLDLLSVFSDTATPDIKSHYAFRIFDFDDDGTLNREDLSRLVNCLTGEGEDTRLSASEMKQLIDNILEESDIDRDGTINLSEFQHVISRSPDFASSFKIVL

The target is the same in assay [13]. The assay can be described thus: Primary qHTS for Identification of Calcium Integrin Binding Protein 1 (CIB1) Competitor (AID 1508620). In a few lines: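 Fluorescence polarization competition: CIB1-GST (1 uM final) preincubated with compound 15 min at room temperature, then FITC-labeled alphaIIb peptide (100 nM final) added for another 15 min. Polarization read at Ex 480/Em 540.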

Assay [14] can be described thus: Counterscreen qHTS for small molecule stabilizers of the endoplasmic reticulum resident proteome: GLuc-NoTag assay (AID 1508627).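 Further: SH-SY5Y cells given compound then 100 nM thapsigargin to empty ER calcium; series mostly up to about 76 µM; 0% = thapsigargin alone and -100% = DMSO vehicle control.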 Put shortly:
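SH-SY5Y cells stably expressing constitutively secreted GLuc (no SERCaMP tag) were pre-incubated 5 h, treated with compound for 19 h, then 100 nM thapsigargin for 4 h at 37C; medium GLuc read by coelenterazine luminescence.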
A general note: Counterscreens check selectivity or assay interference.

Assay [15] in a line: qHTS to identify inhibitors of the type 1 interferon - major histocompatibility complex class I in skeletal muscle: primary screen against the NCATS LOPAC collection (AID 1347405). In a few lines: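 Luminescence from HiBiT fused to endogenous HLA-B in CRISPR-engineered human myoblasts served as the read-out. Cells received 4.0 ng/ml IFN-beta plus compound (seven concentrations, 1:4.3 steps, highest 46 uM final) for 24 hrs before lytic detection.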

Assay [16] in a line: Confirmatory qHTS for small molecule stabilizers of the endoplasmic reticulum resident proteome: Secreted ER Calcium Modulated Protein (SERCaMP) assay (AID 1508628). Further: nearly all actives have a fitted effect of over 40% in size. Further: potency means the concentration at half of the fitted maximal effect. Put shortly:
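SH-SY5Y cells stably expressing GLuc-SERCaMP, treated 16 h with compound (primary 1.53, 7.67, 38.3 uM; confirmation 11 concentrations, up to 76.6 uM), then 100 nM thapsigargin for 4 h. Secreted Gaussia luciferase in medium read by coelenterazine luminescence.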

A short description of assay [17]: Cell Viability qHTS for small molecule stabilizers of the endoplasmic reticulum resident proteome (AID 1508629). The following applies: cell viability counter-screen, 100 nM thapsigargin for final 4 h.
The nature of assay [18]: Validation qHTS assay for inhibitors of Activation Induced Cytidine Deaminase (AID): UDG Counterscreen signal (AID 1347427). Further: 0% is about no effect. Put shortly:
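Counterscreen read of UDG activity (2 U/mL, 4/3x) in the FRET deamination format with AID (1 uM, 4/3x), DJC20/DJC23 substrates (250 nM, 4x), 4 h at room temperature. NaOH stop, fluorescence at 560 ex/665 em.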

The nature of assay [19]: qHTS to identify inhibitors of the type 1 interferon - major histocompatibility complex class I in skeletal muscle: primary screen against the NCATS Mechanism Interrogation Plate v5.0 (MIPE) Libary (AID 1347411).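 Further: plate controls were vehicle for no effect and reference inhibitor for full effect; nearly all actives have a fitted effect of over 65% in size.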 Put shortly:
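Luminescence from HiBiT-tagged endogenous HLA-B*08:01 served as the MHC class I read-out. CRISPR-engineered C25cl48 human myoblasts received 4.0 ng/ml IFN-beta plus compound for 24 hrs, with an 11-point, 1:3 series topping at 46 uM final.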

Single-stranded DNA cytosine deaminase (Homo sapiens), sequence (Q9GZX7 whole entry, looked up): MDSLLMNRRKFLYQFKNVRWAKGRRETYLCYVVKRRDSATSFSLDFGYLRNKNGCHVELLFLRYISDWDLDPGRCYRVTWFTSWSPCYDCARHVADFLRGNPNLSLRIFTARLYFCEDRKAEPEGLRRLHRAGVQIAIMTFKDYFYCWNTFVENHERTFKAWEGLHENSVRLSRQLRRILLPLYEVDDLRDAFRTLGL

Take `CN(C)CC[C@@H](c1ccc(Cl)cc1)c1ccccn1`: the Potency entry in assay [1], in [5], in assay [7] and in [8] was “inactive” each time. Besides, the call in [2], in [3], in [4] and in assay [6] was inactive.

As for `NC1[C@H]2CN(c3nc4c(cc3F)c(=O)c(C(=O)O)cn4-c3ccc(F)cc3F)C[C@@H]12` (some centres undefined), the Potency result in [9], in [11] and in assay [14] was “inactive” in each case. The result in assay [10], in assay [2], in assay [3], in assay [4], in [6] and in [12] was inactive. The outcome in assay [13] was inactive.

As for `Nc1cc(=O)[nH]c(N)n1`, the Potency result in [15], in assay [1], in assay [5], in assay [7] and in assay [8] was “inactive” in each case. The outcome in [2], in [3], in [12] and in assay [13] was inactive.

As to `CN(C)CCOC(C)(c1ccccc1)c1ccccn1` (centres undefined), the Potency entry in assay [15], in [1], in assay [5], in [7] and in [8] was “inactive” throughout. Moreover, the result in assay [2], in [3], in assay [6], in assay [12] and in assay [13] was inactive.

For the compound `CC(=O)c1ccc2c(c1)N(CCCN(C)C)c1ccccc1S2`, the Potency entry in assay [1] and in assay [14] was “inactive” throughout. Moreover, the call in [2], in assay [3], in assay [4], in assay [6], in assay [12] and in assay [13] was inactive. Also, the Potency in assay [16] is 25.1 µM (active). Moreover, the max response in assay [17] was -6.13%.

On to `CC1=C(CC(=O)O)c2cc(F)ccc2/C1=C\c1ccc(S(C)=O)cc1` (centres undefined), for which the Potency entry in [15], in [1], in assay [18], in assay [5], in assay [7] and in assay [8] was “inactive” in each case. Further, the compound was classed as inactive in assay [2], in assay [3] and in assay [4].

Take `CC1=C(/C=C/C(C)=C/C=C/C(C)=C/C(=O)O)C(C)(C)CCC1`: the Potency entry in assay [1], in assay [19], in assay [5] and in [7] was “inactive” in each case. Moreover, the result in [2], in assay [3], in assay [4], in [6], in [12] and in assay [13] was inactive.

As to `CNC(=O)Oc1ccc2c(c1)[C@]1(C)CCN(C)[C@@H]1N2C`, the Potency result in assay [1], in [5], in assay [7] and in assay [8] was “inactive” in each case. The compound was called inactive in [2], in assay [3], in assay [4], in assay [6], in assay [12] and in assay [13].

Take `CN(C)CCC=C1c2ccccc2CCc2ccccc21`: the Potency entry in assay [1], in assay [5] and in assay [16] was “inactive” each time. Besides, the compound was classed as inactive in [2], in assay [3], in assay [4], in [6], in [12] and in assay [13].

For `CCCn1cnc2c1c(=O)n(CCCCC(C)=O)c(=O)n2C`, the Potency result in assay [1], in assay [5], in [7] and in assay [8] was “inactive” each time. Moreover, the outcome in [2], in assay [3], in assay [4], in assay [12] and in assay [13] was inactive.
